Screens (PubChem)
Pf growth 48h: P. falciparum growth inhibition at 48 hours (one generation); P. falciparum luciferase growth in erythrocytes, 48 h; Potency, µM (highest dose often 28.7 µM), without a hit: top-dose activity change, negative = inhibition, hits mostly inhibitors; actives 5.9% (n = 310,000); AID 504832; note: potency is the fitted concentration of half-maximal effect; % is set by controls: 0 for no effect and ±100 for the full control effect
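Parasite viability was followed by luminescence of a genomically integrated firefly luciferase. Cultures held 0.1% parasitemia at 2% hematocrit (final), incubated under 5% CO2 at 37 C.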
Shiga toxin inh: inhibitors of Shiga toxin in Vero cells | actives 9.2% (n = 290,000) | AID 2315 | Vero cells, Shiga toxin protein synthesis inhibition reporter | inhibition, % at 38.7 µM; in the data active = inhibition mostly above about 28%, no sharp cut-off; inactive = mostly below about 43%; note: 0% is about no effect
AMA1 RON2 block: disrupts binding of P. falciparum AMA1 to RON2; AlphaScreen AMA1-biotinylated RON2 peptide binding; Potency, µM (doses to about 58.2 µM), for the others: top-dose activity change, negative = inhibition, most hits filed as inhibitors; actives 0.2% (n = 360,000); AID 720542;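 note: potency is the fitted concentration of half-maximal effect; 0% = vehicle wells and -100% = peptide control; nearly all actives have a fitted effect of over 45% in size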
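AMA1 (3D7) with his tag at 25 nM final met compounds first, then biotinylated RON2 peptide at 25 nM; detection used donor plus acceptor beads, 10 µg/mL apiece, read by AlphaScreen after 30 min at room temperature.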
CHX counter: counter-screen for Shiga toxin inhibitors: cycloheximide protein synthesis inhibition. actives 12% (n = 300,000). cell reporter, cycloheximide protein synthesis inhibition counterscreen. max response, %. AID 2314; in the data active = max response mostly above about 13%, no sharp cut-off; inactive = mostly below about 14%; note: read at 38.3 µM for the half of the compounds with a filed dose; 0% is about no effect
Pf growth 96h: P. falciparum growth inhibition at 96 hours; Potency, µM (titrated, usually from 28.7 µM), for the others: top-dose activity change, negative = inhibition, hits mostly inhibitors; P. falciparum luciferase reporter growth, 96 h; AID 504834; actives 6.9% (n = 320,000); note: potency is the fitted concentration of half-maximal effect; % is set by controls: 0 for no effect and ±100 for the full control effect
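Cell-based qHTS: luciferase-tagged P. falciparum in erythrocytes (2% hematocrit, 0.05% parasitemia final) incubated with compounds for 96 hours, 37 C, 5% CO2; luciferase detection reagent then added and luminescence measured.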
SARS PLpro yeast: blocks SARS-CoV papain-like protease in a yeast assay; S. cerevisiae expressing SARS-CoV PLpro, growth rescue; Potency, µM (titrated, usually from 32.9 µM), for the others: at the highest dose activity, positive = growth rescue, actives largely listed as activators; actives 0.19% (n = 330,000); AID 485353; calls by dose curve; note: potency is the fitted concentration of half-maximal effect; 0% is about no effect; nearly all actives have a fitted effect of over 55% in size
* = called active by the depositor; ? = inconclusive; / = no result shown; [ ] = dose if it differs, or a comment. Sampled rows, rich in hits. Any-hit rate of the full collection: about 19%. Unless noted, calls come from the whole dose curve; as a rule, active = well fitted curve in the direction sought with a large enough effect; inconclusive = small, poorly fitted or top-dose-only effect, or another doubt; inactive = no such curve, though single readings can be large; an effect the other way counts as inactive or inconclusive.

SMILES | Pf growth 48h | Shiga toxin inh | AMA1 RON2 block | CHX counter | Pf growth 96h | SARS PLpro yeast
CCN(Cc1ccccc1)CC(O)COC(c1ccc(OC)cc1)c1ccc(OC)cc1 (stereo not drawn) | 15µM* | -13 | -28% | -6 | 9.3µM* | 0%
O=C(C[C@@H]1C=C[C@H](NS(=O)(=O)c2ccccc2F)[C@@H](CO)O1)NCCCN1CCOCC1 | / | / | 6% | / | / | /
COc1ccc(Nc2cc(C)c3ccccc3n2)cc1 | 6% | 103* | ? | 41* | -17% | -2%
CCN(C(=O)Cc1c(C(=O)O)n(CC)c2ccccc12)c1cccc(C(F)(F)F)c1 | 34% | 1 | -1% | -3 | 5% | -1%
COc1ccccc1N1CCN(C2CCCN(C(=O)c3cscn3)C2)CC1 (stereo not drawn) | 19% | 6 | -1% | -5 | ? | -1%
Cc1cc(NC(=O)c2ccc3nc(C)sc3c2)no1 | 149% | 195* | 39% | 43* | ? | 0%
O=C(N/N=C/c1ccc(-c2cccc(C(F)(F)F)c2)o1)c1ccccc1Br | 1% | 74* | 96% | 11* | 71% | -8%
Cn1ncc(Cl)c1C(=O)N1CCN(c2ncccn2)CC1 | -24%[1.15 µM] | -7 | 0% | -7 | -40%[5.75 µM] | 0%
C=CCC1NS(=O)(=O)O[C@H](CCCC)[C@@H]1O (stereo partly drawn) | 39% | -9 | -4% | -5 | -8% | 6%
COc1ccc(/C=N/n2cc(-c3ccccc3)nc2N)cc1 | ? | 43* | 11% | 28* | 10µM* | -3%
COc1ccc(C(=O)Nc2ccc3cn[nH]c3c2)c(OC)c1 | 251% | 123* | -9% | 63* | 275% | 0%
CC(CCc1ccc(O)cc1)NCCc1ccc(O)c(O)c1 (stereo not drawn) | ? | -2 | ? | -2 | 1.5µM* | /
C=CCn1c(=O)c(C(=O)Nc2ncccc2C)c(O)c2ccccc21 | / | / | 114% | / | / | /
CC(=O)N1CCN(Cc2cc(=O)oc3cc(C)cc(C)c23)CC1 | / | / | 0% | / | / | /
COCCn1c(SCC(=O)Nc2ccc(S(=O)(=O)N(C)C)cc2)nc2ccccc21 | / | 35 | -16% | -2 | 4.1µM* | -6%
N#Cc1ccccc1NC(=O)COC(=O)CCc1ccccc1 | 7% | -6 | 0% | -5 | 50% | -7%
Cc1ccccc1OCC(=O)N/N=C/c1ccc([N+](=O)[O-])o1 | 5.2µM* | 27 | 41% | -1 | 2.1µM* | 15%
COCCNC(=O)c1onc(CSc2nc3ccccc3[nH]2)c1C(=O)NCCOC | 18% | -3 | -7% | -2 | ? | -12%
CC(C)NC1=C(Cl)C(=O)c2ccccc2C1=O | / | 43 | ? | 21* | 0.93µM* | 24%
O=C(c1ccc([N+](=O)[O-])cc1)N(Cc1ccc(Br)cc1)N1C(=O)CCCC1=O | / | 7 | -3% | -3 | -13% | 5%
COc1ccc(NC(=O)CSc2nnc(-c3cccs3)n2N)c(OC)c1 | 31% | / | 15% | / | 1% | 1%
COc1ccccc1NC(=O)CSc1nnnn1-c1ccc(C(=O)O)cc1 | 38% | -9 | 7% | -2 | 12µM* | -2%
COc1ccc2c(Cl)c(C(=O)NCCCn3ccnc3)sc2c1Cl | 10µM* | 29 | 6% | 2 | ? | 1%
COc1ccc(-n2c(C)cc(/C=C3\SC(=O)NC3=O)c2C)cc1 | / | 58* | 0% | 42* | 15% | -1%
Cn1c(=O)c2c(nc(NCCNC(=O)c3ccco3)n2Cc2ccc(F)cc2)n(C)c1=O | ? | -7 | -4% | -2 | -24% | 1%
Cc1ccc(-c2csc(N3CCC(C(N)=O)CC3)n2)cc1 | ? | / | / | / | ? | -6%
C#CCOCCOCCOCCNc1nc(N2CCN(C(=O)Cn3cc(CCCN=C(N)N)nn3)CC2)nc(N2CCN(C(=O)[C@H](C(C)C)n3cc(CCO)nn3)CC2)n1 | -8% | -14 | -4% | -2 | ? | -27%
COc1ccc(S(=O)(=O)N2C(=O)/C(=C3\SC(N)=NC3=O)c3ccccc32)cc1 | 13% | -4 | 5% | -1 | 21% | 0%
